Consider 40 compounds from PubChem BioAssay (NCI).

This is part of a sample that, as a whole, favours compounds with a hit. Of some 83,000 tested, about 20% had one in any assay.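 The endpoint reported here, percent growth, reads 100 for growth as untreated, 0 for no net growth and -100 for all cells dead.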 Active and inactive are the calls of the source.

The test system of the assay is OVCAR-8 ovarian. The assay can be described thus: NCI-60 one-dose screen, 48 h (100 = growth as untreated, 0 = no growth, -100 = all killed). The conditions noted are these: 10 µM unless noted. The procedure:
Growth inhibition of the OVCAR-8 human tumor cell line is measured as a screen for anti-cancer activity. Cells are grown in 96 well plates and exposed to the test compound for 48 hours. Compounds are tested at a single concentration, which is 10^-5 M for most compounds. The reported endpoint is percent growth (GI% or GIPRCNT), where numbers from 0 - 100% represent growth inhibition, and numbers from -100% - 0 represent cell death. For example, a value of 40 represents 60% growth inhibition. A value of 0 means no net growth occurred over the course of the experiment. A value of -40 indicates 40% of cells at the beginning of the experiment died by the end of the experiment. A value of -100 means all cells are dead at the end of the experiment.
NCI-60 Human Tumor Cell Lines Screen was performed using the standard one-dose NCI protocol, which is described in more detail at https://dtp.cancer.gov/discovery_development/nci-60/default.htm.
Compounds with GIPRCNT values below 10 were considered active. Activity score was based on GIPRCNT using the following formula: […]
Score is 0 for GIPRCNT values of 100 or above, 50 for GIPRCNT values of 0, and 100 for GIPRCNT values of -100.
As for `COc1ccc(C(=O)c2sc3nc4c(c(C(F)(F)F)c3c2N)CN(C(C)=O)CC4)cc1OC`, the growth was 80.9% (inactive). Take `CCOC(=O)c1cnc2cc(Cl)c(F)cc2c1Nc1cccc(NS(C)(=O)=O)c1`: the growth was 102% (inactive). Turning to `O=C(COc1cccc(/C=C2/Oc3ccccc3C2=O)c1)Nc1nccs1`, the growth was 61.8% (inactive). To `CCN(CC)CC(C)Nc1ccc([N+](=O)[O-])c2sc3ccccc3c(=O)c12` (stereo not given) belongs 24.6% (inactive). Take `COc1ccc(-n2c(C)nc3c(c(C)nn3-c3ccccc3)c2=O)cc1`: the growth was 6.61% (active). To `O=S(=O)(Nc1ccc(Cl)cc1Cl)c1ccc(-c2cnc(C3CC3)o2)cc1` belongs 26.5% (inactive); to `CSc1nc(NCCO)c(C#N)c(-c2cccc(N)c2)n1`, 98.8% (inactive).

With `Nc1nc2ccc(-c3nc4ccc5[nH]ncc5c4c4c3CCC4)cc2s1`, the growth is 28.6% (inactive). As for `O=C1OC2C(I)C3CC2C1C3c1ccccc1` (stereo not given), the figure is 112% (inactive).

On to `O=C1C(=O)N(CCCCn2cc(CO)nn2)c2ccccc21`, for which the growth is 102% (inactive). As for `C=C1CC[C@@H]2[C@](C)(COC(C)=O)[C@H](OC(C)=O)CC[C@@]2(C)[C@@H]1CC(Nc1ccc(S(=O)(=O)Nc2ccc(Cl)nn2)cc1)C1=CCOC1=O` (stereo not given in full), the figure is 16.9% (inactive); as for `COc1ccc(C(=O)/C=C/c2c[n+](=O)c3ccc(F)cc3n2[O-])cc1`, 83.5% (inactive).

Consider `COC1=CC(=O)C(OC)=C(OC)C1=O`, for which the growth was 101% (inactive). On to `O=c1c2cccc3c(NC4CCCCC4)ccc(c32)c2nc3ccccc3n12`, for which the growth is 97.9% (inactive).

For the compound `C=C1CC2(OC1=O)C(=O)Nc1ccccc12` (stereo not given), the growth was 89.4% (inactive). To `COc1cc2c(=O)n(CC3CCCCC3)c3c4cc[nH]c4ncc3c2cc1OC` belongs 26.9% (inactive); to `C[C@@H]1CC[C@@H]2[C@@H]1[C@H](OC(=O)/C=C/c1ccccc1)[C@]1(C3CCCCC3)C[C@@H](OC(=O)CO)[C@@]2(C)O1`, 45.2% (inactive). To `O=C(N/N=C/c1ccc(O)cc1O)c1cccnc1` belongs -8.42% (active). Consider `O=C(CNC1C2CC3CC(C2)CC1C3)Sc1nnc2sc3ccccc3n12` (stereo not given), for which the growth is 106% (inactive). In the case of `O=C1C=CC(=O)N1c1ccc(Cc2ccc(N3C(=O)C=CC3=O)cc2)cc1`, the growth is 103% (inactive). In the case of `CNC(=O)c1cc(Oc2ccc3nc(NC(=O)Nc4ccc(CN5CCOCC5)c(C(F)(F)F)c4)sc3c2)ccn1`, the growth is 18% (inactive). To `CCOC(=S)SCc1ccc(Cl)cc1` belongs 101% (inactive); to `ClC1=C2NC=NC2n2c(nnc2-c2ccc(Cl)cc2)N1` (stereo not given), 96.9% (inactive); to `CCc1ccccc1NC(=O)c1sc2nc3c(cc2c1N)C(=O)CCC3`, 24.3% (inactive). To `Cc1sc2nc3[nH]/c(=C\c4ccc(Cl)cc4)c(=O)n3c(=O)c2c1C` belongs 103% (inactive); to `CC/C(=C(\c1ccccc1)c1ccc(OCCNC)cc1)c1ccccc1`, -49.6% (active); to `CCN(CC)CCCNc1cccc2c(SCc3ccccc3)ccnc12`, 89.9% (inactive).

As for `C[C@@H]1CCC2=C(CCC[C@]2(C)C(=O)O)[C@@]1(C)CCc1ccoc1`, the growth was 94.2% (inactive).

As to `CCCN(CCC)CN(CCC)CCC`, the growth is 105% (inactive).

With `O=C(COCc1c(-c2ccccc2)no[n+]1[O-])Nc1ccc(C(=O)/C=C/c2ccc3c(c2)OCO3)cc1`, the growth was 87.5% (inactive). On to `CCN(CC)Cc1cc(Nc2c3ccccc3nc3cc(Cl)ccc23)ccc1O`, for which the growth was -60.1% (active). As for `NCCN1CCN(c2nccc(-c3ccc4ccccc4c3)n2)CC1`, the figure is 71.3% (inactive); as for `O=C(CCCN1CCOCC1)Nc1ccc(Cn2nnc3c2C(=O)c2nnn(Cc4ccc(NC(=O)CCCN5CCOCC5)cc4)c2C3=O)cc1`, 38.5% (inactive).

Take `CCOC(=O)N1CCN(c2nc(Nc3cc(C)[nH]n3)c3ccccc3n2)CC1`: the growth was 74% (inactive). For `Cc1ccc2c(c1)C(=O)c1c-2c(OCCCN(C)C)nc2ccccc12`, the growth is 17.2% (inactive). For `C(=N\Nc1nnn(Cc2ccccc2)n1)/c1ccccc1`, the growth was 39.8% (inactive). As for `O=c1cc(-c2ccccc2)[nH]c2ccccc12`, the growth was 35% (inactive).

For the compound `C[C@H](CCC(=O)O)[C@H]1CC[C@H]2[C@@H]3CC[C@@H]4/C(=C\c5ccco5)C(=O)/C(=C\c5ccco5)C[C@]4(C)[C@H]3CC[C@]12C`, the growth was 70.6% (inactive). As for `CC(C)(C)n1cc(-c2ccnc(NCCCNS(=O)(=O)c3cccc4ccccc34)c2)c(-c2cccc(O)c2)n1`, the figure is 30.6% (inactive). Consider `C/C(=C(/c1ccc(O)cc1)c1ccc(Cl)cc1)c1ccccc1`, for which the growth was -53% (active).
